mTORC1 inh: reduces mTORC1 signaling in Tsc2 and p53 null MEF cells | AID 493208 | actives 0.78% (n = 44,000) | Tsc2-/- p53-/- MEF, phospho-rpS6 immunofluorescence/PI, 24 h | Potency, µM (highest dose often 38.3 µM), actives largely listed as inhibitors; also: nearly all actives have a fitted effect of over 50% in size
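Readout is phospho-S6 Alexa 488 signal normalized to PI per well, reported as % active cells with thresholds set from rapamycin (7.5 nM) and DMSO controls. Cells: Tsc2-/-, p53-/- MEFs, 24 hrs compound at 37 C; PI cell number serves as viability.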
PMP22 txn prim: PMP22 gene transcription modulation. S16 Pmp22-F2sN Schwann cells, FLuc/NLuc coincidence luminescence, 24 h. Potency, µM (doses to about 57.5 µM), actives largely listed as inhibitors. actives 2% (n = 43,000); active = clear falling dose curves in both reporters; inconclusive = both reporters move, but less clearly or upward; inactive = either reporter flat; the % is the NLuc reporter signal
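Transcriptional readout in edited S16(c9) cells: two luciferases reported from the Pmp22 locus, measured in turn after 24 h compound incubation.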
S16 F2sN tox: toxic to S16 Pmp22-F2sN Schwann cells; S16 Pmp22-F2sN Schwann cells (luciferase reporters placed in the Pmp22 gene) viability, CellTiter-Glo, 24 h; Potency, µM (top dose mostly 57.5 µM), hits mostly cytotoxic; actives 0.48% (n = 43,000); AID 1508642; also: nearly all actives have a fitted effect of over 65% in size
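S16 Schwann cells carrying the Pmp22-F2sN reporter, seeded in 1536-well format, were exposed to library compounds for 24 h at 37C. Viability was read as CellTiter-Glo luminescence after 15 min at room temperature.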
OvCa metastasis: blocks SKOV3ip1 adhesion and invasion in omental model; SKOV3ip1-GFP adhesion/invasion on 3D omental model, fluorescence; Potency, µM (top dose mostly 45.8 µM), hits mostly inhibitors; actives 0.1% (n = 46,000); AID 1963576; also: nearly all actives have a fitted effect of over 65% in size
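A 3D layer of primary human omental fibroblasts, mesothelial cells, fibronectin and collagen I, grown 48 hr, received SKOV3ip1-GFP cells in serum-free medium plus compounds at 0.36-46 umol/L. After 2 hr RT and 16 hr 37 C, fixed adherent GFP cells were counted; normalized to DMSO and tomatine.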
p53null 32C kill: kills p53 null cells at the permissive temperature | H1299-neo p53 null cells, ATP luminescence, 24 h, 32C | Potency, µM (highest dose often 46.1 µM), actives largely listed as cytotoxic | actives 0.62% (n = 55,000); also: nearly all actives have a fitted effect of over 55% in size
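Luminescent ATP readout gave cell viability of p53-null H1299-neo cells after a 24 h compound exposure at the permissive 32C. Titrations ran up to 46 uM, and AC50s were fitted with the standard Hill equation.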
p53null 39C tox: selectivity test: cytotoxicity in p53 null cells, nonpermissive temperature; actives 0.97% (n = 55,000); Potency, µM (series often up to 46.1 µM), most hits filed as cytotoxic; H1299 p53-null (neo) cells, 39C, ATPlite viability, 24 h; AID 904; also: nearly all actives have a fitted effect of over 50% in size
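Following overnight plating at 37C (600 cells/well), H1299-neo or H1299-p53A138V cells are dosed up to 46 uM. Incubation lasts 24 hr at 39C before ATP detection.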
NLuc sat counter: inhibits NanoLuc at saturating substrate, PMP22 counter-screen; shares compounds with PMP22 txn prim; Potency, µM (series often up to 57.5 µM), actives largely listed as inhibitors; actives 4% (n = 690); Secreted NLuc enzyme (filtered S16 cell medium), Nano-Glo luminescence
NLuc Km ctr: inhibits NanoLuc under Km conditions, PMP22 counter-screen. shares compounds with PMP22 txn prim. secreted NLuc enzyme, coelenterazine luminescence, Km conditions. Potency, µM (series often up to 57.5 µM), actives largely listed as inhibitors. actives 5% (n = 690)
FLuc ctr PMP22: counter-screen for PMP22 expression modulators: firefly luciferase inhibition; purified P. pyralis FLuc, luminescence, 10 min; shares compounds with PMP22 txn prim; Potency, µM (titrated, usually from 57.5 µM), usual class: inhibitors; 690 tested, under 10 active
Target sequence (P08659 whole entry, looked up): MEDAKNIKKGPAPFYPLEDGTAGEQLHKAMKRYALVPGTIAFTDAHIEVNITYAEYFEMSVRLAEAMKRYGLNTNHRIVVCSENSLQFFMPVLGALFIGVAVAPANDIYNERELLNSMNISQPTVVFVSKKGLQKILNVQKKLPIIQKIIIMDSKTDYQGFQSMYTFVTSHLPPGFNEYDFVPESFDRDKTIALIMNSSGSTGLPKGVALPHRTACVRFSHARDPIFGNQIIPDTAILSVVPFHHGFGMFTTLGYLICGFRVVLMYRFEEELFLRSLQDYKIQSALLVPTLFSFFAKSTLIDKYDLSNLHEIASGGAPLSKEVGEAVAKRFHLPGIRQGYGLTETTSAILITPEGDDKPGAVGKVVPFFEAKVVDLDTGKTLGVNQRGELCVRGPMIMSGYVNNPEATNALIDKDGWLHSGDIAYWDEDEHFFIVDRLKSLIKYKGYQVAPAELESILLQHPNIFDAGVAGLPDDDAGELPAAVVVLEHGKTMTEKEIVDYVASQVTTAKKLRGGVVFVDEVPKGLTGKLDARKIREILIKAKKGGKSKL
S16 F2sN tox cnf: S16 Schwann cell cytotoxicity, confirmatory; shares compounds with PMP22 txn prim; S16 Schwann cells viability, CellTiter-Glo ATP luminescence, 24 h; Potency, µM (doses to about 57.5 µM), hits mostly cytotoxic; actives 7% (n = 690); AID 1508641
PMP22 txn conf: confirmation of modulators of PMP22 gene transcription in S16 cells | AID 1508646 | Potency, µM (top dose mostly 57.5 µM), most hits filed as inhibitors | shares compounds with PMP22 txn prim | S16 Schwann cells Pmp22-F2sN, dual luciferase, 24 h | actives 22% (n = 690); active = clear falling dose curves in both reporters; inconclusive = both reporters move, but less clearly or upward; inactive = either reporter flat; the % is the FLuc reporter signal
Hits are given with their value; n = inactive; u = inconclusive; x = no result shown. Sampled rows, rich in hits. Any-hit rate of the full collection: about 3.1%. Unless noted, calls follow the shape of the dose curve; as a rule, active = well fitted curve in the direction sought with a large enough effect; inconclusive = small, poorly fitted or top-dose-only effect, or another doubt; inactive = no such curve, though single readings can be large; an effect the other way counts as inactive or inconclusive.

SMILES	mTORC1 inh	PMP22 txn prim	S16 F2sN tox	OvCa metastasis	p53null 32C kill	p53null 39C tox	others
Cc1ccc(C)c(Nc2nn3c(=O)c4ccc(C(=O)NCCC5=CCCCC5)cc4nc3s2)c1	n	u	n	n	n	n
CCCN(C(=O)c1cc2c(=O)n(CC)c3ccccc3c2s1)c1ccccc1F	n	7.6µM	n	n	n	u	NLuc sat counter=n;NLuc Km ctr=u;FLuc ctr PMP22=n;S16 F2sN tox cnf=n;PMP22 txn conf=u
CCOC(=O)N1CCN(Cc2nc3cc([N+](=O)[O-])ccc3n2C(C)C)CC1	n	u	n	n	n	n	NLuc sat counter=n;NLuc Km ctr=n;FLuc ctr PMP22=n;S16 F2sN tox cnf=u;PMP22 txn conf=n
Cc1ccc(CNC(=O)CSc2c3c(nc4ccc(Cl)cc24)CCCC3)cc1	n	10µM	n	n	n	n	NLuc sat counter=n;NLuc Km ctr=u;FLuc ctr PMP22=n;S16 F2sN tox cnf=n;PMP22 txn conf=n
Cn1c(=O)c2cc(C(=O)NCCCN3CCN(c4ccc(F)cc4)CC3)sc2c2ccccc21	n	18.9µM	n	n	n	n	NLuc sat counter=u;NLuc Km ctr=n;FLuc ctr PMP22=n;S16 F2sN tox cnf=34.3µM;PMP22 txn conf=u
CCOC(=O)c1ccc(NC(=O)Cc2ccc(-n3c(CC)nc4cccnc43)cc2)cc1	n	u	n	n	n	n	NLuc sat counter=n;NLuc Km ctr=u;FLuc ctr PMP22=n;S16 F2sN tox cnf=u;PMP22 txn conf=n
CCOC(=O)N1CCN(Cc2nc3cc(NC(=O)c4ccccc4OC)ccc3n2C(C)C)CC1	n	u	u	u	n	u
N#C[C@H]1C[C@H]2C[C@@H]2N1C(=O)[C@@H](N)C12CC3CC(CC(O)(C3)C1)C2	x	x	x	n	x	x
COc1ccc(Cl)cc1NC(=O)CCS(=O)(=O)c1nc(-c2cccs2)cc(C(F)(F)F)n1	n	10µM	u	u	n	u	NLuc sat counter=u;NLuc Km ctr=u;FLuc ctr PMP22=n;S16 F2sN tox cnf=u;PMP22 txn conf=8.9µM
CCCCn1c(=O)c2oc3ccccc3c2n(CC(=O)Nc2cc(C)ccc2C)c1=O	n	u	n	n	n	n
COc1ccc(F)cc1S(=O)(=O)NCC(c1ccco1)S(=O)(=O)c1ccc(F)cc1 (configuration not stated)	n	19µM	16µM	n	n	n
CCC(C)NC(=O)c1ccc(-n2c(-c3ccccc3)cc3c2CCCC3)cc1 (configuration not stated)	n	u	n	n	n	n
Cc1ccc(C)c(NC(=O)Cn2c(=O)n(Cc3ccco3)c(=O)c3oc4ccccc4c32)c1	n	11.9µM	n	n	n	n	NLuc sat counter=n;NLuc Km ctr=n;FLuc ctr PMP22=n;S16 F2sN tox cnf=n;PMP22 txn conf=u
CN(C)CCN1C(=O)c2cccc3cc(N)cc(c23)C1=O	x	x	x	n	x	x
Cc1onc(-c2ccccc2)c1C(=O)N[C@@H]1C(=O)N2[C@@H](C(=O)O)C(C)(C)S[C@@H]12	x	x	x	n	x	x
COc1ccc(NC(=O)c2ccc3c(=O)n4nc(Nc5ccccc5C)sc4nc3c2)cc1Cl	n	11µM	n	n	n	u	NLuc sat counter=n;NLuc Km ctr=u;FLuc ctr PMP22=n;S16 F2sN tox cnf=24µM;PMP22 txn conf=15µM
CCCSc1ncc(Cl)c(C(=O)Nc2nc3ccc(OCC)cc3s2)n1	n	n	n	n	n	n
COc1ccc(-c2onc(C)c2C)cc1S(=O)(=O)NCc1ccc(C)o1	n	8.9µM	n	n	n	n	NLuc sat counter=n;NLuc Km ctr=n;FLuc ctr PMP22=n;S16 F2sN tox cnf=n;PMP22 txn conf=u
CCOC(=O)N1CCN(Cc2nc3cc(NC(=O)c4ccccc4[N+](=O)[O-])ccc3n2C(C)C)CC1	n	11.2µM	u	u	n	n	NLuc sat counter=u;NLuc Km ctr=n;FLuc ctr PMP22=n;S16 F2sN tox cnf=n;PMP22 txn conf=n
CO[C@H]1C[C@@H]2CC[C@@H](C)[C@@](O)(O2)C(=O)C(=O)N2CCCC[C@@H]2C(=O)O[C@H]([C@H](C)C[C@@H]2CC[C@H](OC(=O)C(C)(CO)CO)[C@H](OC)C2)CC(=O)[C@H](C)C=C(C)[C@@H](O)[C@@H](OC)C(=O)[C@H](C)C[C@H](C)C=CC=CC=C1C	x	x	x	n	x	x

Screening results (PubChem)
